A short description of test [1]: NCI Yeast Anticancer Drug Screen. Data for the rad50 strain (AID 155).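 Also: 0% = growth of vehicle-only cultures of the same strain.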 Particulars: S. cerevisiae rad50 strain growth inhibition; at 50.0 µM; stronger effect = higher value. In short, it runs like this: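 Yeast carrying a defined DNA repair defect were exposed to test compounds, and growth was compared with vehicle-treated controls to give percent inhibition.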
Test [2] is described as follows: NCI Yeast Anticancer Drug Screen. Data for the mec2-1 strain (AID 157). To be noted: S. cerevisiae mec2-1 strain, at 50.0 µM, stronger effect = higher value. In short, it runs like this: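 Mutant yeast (mec2-1) grown with compound; growth inhibition relative to vehicle control reported.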
A short description of test [3]: NCI Yeast Anticancer Drug Screen. Data for the sgs1 mgt1 strain (AID 161).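 Also: 0% = growth of cultures given vehicle only.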 To be noted: S. cerevisiae sgs1 mgt1 strain, at 50.0 µM, stronger effect = higher value. In short, it runs like this: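 Growth of a repair-deficient yeast mutant was monitored after compound treatment and expressed as inhibition relative to vehicle-treated cultures.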
Test [4] can be described thus: NCI Yeast Anticancer Drug Screen. Data for the cln2 rad14 strain (AID 165).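 Also: 0% = growth equal to vehicle treated cultures.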 To be noted: S. cerevisiae cln2 rad14 strain, at 50.0 µM, stronger effect = higher value. In short, it runs like this: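 Readout is yeast growth inhibition versus vehicle-treated controls, using a strain with cln2 and rad14 alterations exposed to compound.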
Test [5] can be described thus: NCI Yeast Anticancer Drug Screen. Data for the bub3 strain (AID 167). To be noted: S. cerevisiae bub3 mutant strain, at 50.0 µM, stronger effect = higher value. In short, it runs like this: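 Compounds were applied to a genetically altered yeast strain carrying a cell-cycle control defect. Growth inhibition was scored against vehicle-treated controls.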
Test [6] can be described thus: NCI Yeast Anticancer Drug Screen. Data for the mlh1 rad18 strain (AID 175). Particulars: S. cerevisiae mlh1 rad18 strain growth inhibition; at 50.0 µM; stronger effect = higher value. In short, it runs like this: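 Genetically defined yeast (DNA repair-deficient) exposed to compounds; growth inhibition determined relative to vehicle.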

This is part of a sample that, as a whole, favours compounds with a hit. Of some 79,000 tested, about 15% had one in any assay. Unmarked numbers belong to inactive results. Active and inactive are the calls of the source. Rule as the data show it: active = growth inhibition above about 70%; inactive = the rest.

For the compound `CCN(CC)CN(CC)CC`, the growth inhibition in test [1] was 13.7%; in test [2], -9.2%; in test [3] it was 7.6%; in test [4], 21.4%; in test [5], 10.9%; in test [6], 9.25%.
Regarding `N#CC(C#N)=C(N)/C(C#N)=C/c1ccc2[nH]ccc2c1`, the growth inhibition is -11% in test [1]; 6.95% in test [2]; -29.2% in test [3]; -24.9% in test [4]; -26.6% in test [5]; -24.1% in test [6].
For `CC(C)C(N=Cc1ccccc1O)C(=O)O` (stereo not given), the growth inhibition in test [1] is -8.35%; in test [2], -21.9%; in test [3], -10.2%; in test [4], -5.75%; in test [5], -47.9%; in test [6], -4.3%.
As for `Oc1ccc2ccccc2c1CNC1CCCCC1`, the growth inhibition in test [1] is -9.05%; in test [2] it was -18.9%; in test [3], -9.05%; in test [4], -26.1%; in test [5], 29.7%; in test [6], -26.6%.
Consider `Fc1c(F)c(F)c(CCc2c(F)c(F)c(F)c(F)c2F)c(F)c1F`, for which the growth inhibition was 11.2% in test [1]; -8.2% in test [2]; 15.9% in test [3]; -39.1% in test [4]; -41.4% in test [5]; 19.2% in test [6].
As for `O=C(NCCCCCCNC(=O)OCCSCCn1cc(C(=O)NC(=O)OCc2ccccc2)c(=O)[nH]c1=O)OCCSCCn1cc(C(=O)NC(=O)OCc2ccccc2)c(=O)[nH]c1=O`, the growth inhibition in test [1] was -21.3%; in test [2] it was -23.6%; in test [3], 2.6%; in test [4], 2.55%; in test [5], 15.1%; in test [6], -9.95%.
Regarding `COc1ccccc1NC(=O)C(CC(C(=O)Nc1ccccc1OC)/C(C)=N/Nc1ccc([N+](=O)[O-])cc1[N+](=O)[O-])/C(C)=N/Nc1ccc([N+](=O)[O-])cc1[N+](=O)[O-]` (stereo not given), the growth inhibition in test [1] was 14.8%; in test [2] it was 4.95%; in test [3], 19.6%; in test [4], 10.6%; in test [5], 17.8%; in test [6], 32.4%.
For the compound `COc1ccc(OC)c(/C=C/c2ccccc2)c1`, the growth inhibition in test [1] is 0.5%; in test [2], -29.1%; in test [3], 8.25%; in test [4], -24.8%; in test [5] it was 1.6%; in test [6], -14.9%.
For the compound `O=C(Nc1ccccc1C(=O)N/N=C/c1cccc(O)c1)c1ccccc1`, the growth inhibition in test [1] is 9.5%; in test [2] it was 24.8%; in test [3] it was 12.9%; in test [4], -20%; in test [5], 34.5%; in test [6], 4.55%.
Consider `O=[N+]([O-])c1ccc2c(c1)nc(-c1ccccn1)n2CCc1ccncc1`, for which the growth inhibition is 95.2% (active) in test [1]; 98.7% (active) in test [2]; 99% (active) in test [3]; 87% (active) in test [4]; 56.2% in test [5]; 99.2% (active) in test [6].
As to `CCCCOC(=O)C(C)C(=O)CCC(C)CC` (stereo not given), the growth inhibition was 4.55% in test [1]; 2.6% in test [2]; -1.1% in test [3]; -7.05% in test [4]; 8.2% in test [5]; 3.85% in test [6].
For the compound `Cn1c(COC(=O)Nc2ccccc2)c(COC(=O)Nc2ccccc2)c2ccc3cc(Cl)c(Cl)cc3c21`, the growth inhibition was 72.9% (active) in test [1]; 78.8% (active) in test [2]; 76.3% (active) in test [3]; 81.2% (active) in test [4]; 84.3% (active) in test [5]; -44% in test [6].
For the compound `COC(=O)NN1C(C)=C(C(=O)OC)C2(C#N)C(C(=O)OC)=C(C)N(NC(=O)OC)C12N` (stereo not given), the growth inhibition is -14.4% in test [1]; -26.6% in test [2]; -56% in test [3]; 9.85% in test [4]; 10.2% in test [5]; -18.4% in test [6].
For `O=NN(C(=O)NCCCl)c1[nH]c(=O)ncc1I`, the growth inhibition in test [1] is -8.65%; in test [2], -9.7%; in test [3] it was -13.9%; in test [4], -25.2%; in test [5] it was 3.05%; in test [6] it was -6.1%.
Take `NNC1=Nc2ccc(Cl)cc2C(=S)N2CSCC12` (stereo not given): the growth inhibition in test [1] is -1.05%; in test [2] it was -3.1%; in test [3], -11.7%; in test [4] it was -11.8%; in test [5] it was -8.95%; in test [6], 9.25%.
`S=C(S)NC1CCCCC1`: the growth inhibition in test [1] was -28.9%; in test [2], -18.3%; in test [3], -12.2%; in test [4], -44%; in test [5], -13.1%; in test [6], -3.75%.
Consider `COc1cc(OC)c2nccc(NCCCN(C)C)c2c1[N+](=O)[O-]`, for which the growth inhibition is 4.75% in test [1]; -22.4% in test [2]; 5.75% in test [3]; 21.6% in test [4]; -3.4% in test [5]; 4.75% in test [6].
With `C=CCCCCCCCCC(=O)NCc1ccncc1`, the growth inhibition was 56.2% in test [1]; 29.2% in test [2]; 59.5% in test [3]; 50.4% in test [4]; 41.7% in test [5]; 86.7% (active) in test [6].
On to `CC1CCCCN1P(N1CCCCC1C)N1CCCCC1C` (stereo not given), for which the growth inhibition in test [1] is 36.4%; in test [2], 20.4%; in test [3], 29%; in test [4] it was 25.6%; in test [5], 23.4%; in test [6] it was 33.5%.
Take `C1CCC(C(C2CCCCC2)C2CCCCC2)CC1`: the growth inhibition in test [1] was -16.9%; in test [2] it was -0.65%; in test [3] it was -8.6%; in test [4], 28%; in test [5], -4.3%; in test [6], -11.3%.

(Values after PubChem BioAssay (NCI).)
